From the supplement of paper PMC10338343
± gives the standard deviation.

tested on: MILI (PIWIL2) piRISC loaded with L1MC piRNA (26 nt); assay: pre-steady-state target cleavage rate (min^-1); guide: L1MC piRNA 5'p-UAACUAAAUACUAUGCAAGCUGUAGG; MIWI and MILI are mouse PIWI proteins and EfPiwi is from a freshwater sponge; tags in brackets are library labels; higher = faster piRNA-guided slicing of the target; details: auxiliary factor: 500 nM mouse GTSF1
Method in brief: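 The pre-steady-state cleavage rate came from a burst-and-steady-state fit to pooled data from three Cleave-'n-Seq trials, in which uncleaved targets were sequenced and normalised to depth and to weakly complementary targets. Each reaction held 0.1 nM transcribed, DNA-blocked target RNA library and 1 nM active affinity-purified piRISC carrying one synthetic guide, with or without 500 nM GTSF1 partner protein, in HEPES–potassium acetate buffer at 33 °C for 0–8 or 0–960 min. k3 was capped at 0.0001 min^-1.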

Going from UCCUGGUACAGCUUGCUUAGAAUUUAGUUA to UCCUGGAUCAGCUUGCAUAGUAUAAUGAAA, the “pre-steady-state target cleavage rate” value falls from 0.181 ± 0.059 to 0.0691 ± 0.022.

First: UCCUGGAACAGCUUGCAUACUAUUUAGAAA
Second: UCCUCCUACAGCUUGGAUAGAAUUUAGUUA
The “pre-steady-state target cleavage rate” value of the first is lower: 0.0271 ± 0.011 for the first, 0.0614 ± 0.015 for the second.

First: UCCUGGAUGUCGAUGCAUACUAUUUAGUUA
Second: UCCUGGAUGUGCUUGCAUAGUAUUAAGAAA
The “pre-steady-state target cleavage rate” value of the first is higher: 0.0178 ± 0.0056 for the first, 0.00586 ± 0.0036 for the second.

UCCUGGUACAGCUUGCUAAGUAUUUACAAA and UCCUGGAUGUCCUUGCUAAGUAUUUAGUAA are within error of each other in “pre-steady-state target cleavage rate” value: 0.0119 ± 0.0056 for the first, 0.0128 ± 0.006 for the second.

UCCUGGUACUGCUUGCAUAGUAUUUAGAUA and UCCUGGAACAGCUUGCAUUGAAUUUAGUUA are within error of each other in “pre-steady-state target cleavage rate” value: 0.0302 ± 0.014 for the first, 0.0179 ± 0.006 for the second.

UCCUGGAACAGCUUGCAUAGAAUUUACAAA and UCCUGGUACAGCUUGCAUAAGUAUUUAGUUA are within error of each other in “pre-steady-state target cleavage rate” value: 0.0177 ± 0.0082 for the first, 0.00838 ± 0.0052 for the second.

Compared with UCCUGGAUGUCGAAGCAUAGUAUUAAGUUA, UCCUGGAUGAGCUUGGAUAGUAUUAAGUUA is higher in “pre-steady-state target cleavage rate” value: 0.034 ± 0.0088 for the first, 0.0932 ± 0.022 for the second.

UCCUGGAUGUCCUUGCAUAGUAUUAUGUUA and UCCUCCUAGUGCUUGCAUAGUAUUUAGAAA are within error of each other in “pre-steady-state target cleavage rate” value: 0.00972 ± 0.0046 for the first, 0.0113 ± 0.0046 for the second.

First: UCCUGGAUGAGCUUGCAUAGUAUUUUGAAA
Second: UCCUGGAUGAGCAUCCAUAGUAUUUAGUUA
The “pre-steady-state target cleavage rate” value of the first is lower: 0.0223 ± 0.0096 for the first, 0.231 ± 0.059 for the second.

First: UCCUGGAUGUCGAAGCAUAGUAUUUAGUA
Second: UCCUGCUACAGCAAGCAUAGUAUUUAGAAA
The “pre-steady-state target cleavage rate” value of the first is lower: 0.0246 ± 0.008 for the first, 0.217 ± 0.052 for the second.

Going from UCCUGGAUCAGCUUGCAUAGUAAAAAGUUA to UCCUGGAUGAGCUAGCAUAGUAUUUACUUA, the “pre-steady-state target cleavage rate” value rises from 0.102 ± 0.019 to 0.169 ± 0.042.

UCCUGGAUGUGCUAGCAUAGUAUUUAGAAA and UCCUGGAUGAGCUUGCAAAGUAUUUACUUA are within error of each other in “pre-steady-state target cleavage rate” value: 0.0422 ± 0.012 for the first, 0.046 ± 0.014 for the second.

First: UCCUGGUACACGUUGCAUAGUAUUUAGAAA
Second: UCCUGGAUGACCUUGCAUAGUAUUUUGUUA
The “pre-steady-state target cleavage rate” value of the first is lower: 0.0229 ± 0.011 for the first, 0.0852 ± 0.023 for the second.

Compared with UCCUGGAACAGCUUGCAUAGUUUUUACAAA, UCCUGGUACAGCUUGGUUAGUAUUUAGAAA is higher in “pre-steady-state target cleavage rate” value: 0.00599 ± 0.0038 for the first, 0.043 ± 0.016 for the second.

First: UCCUGGAUGAGCUUGCAUAUAUUUAGUUA
Second: UCCUGGAUCAGCUUGCAUAGUAUUUUCUAA
The “pre-steady-state target cleavage rate” value of the first is lower: 0.00951 ± 0.0043 for the first, 0.0634 ± 0.017 for the second.

First: UCCUGGAUCAGCUUGCAUAGAUUUUAGUAA
Second: UCCUGGAUGUGCUUGCUUAGUAUUAAGUUA
The “pre-steady-state target cleavage rate” value of the first is lower: 0.0227 ± 0.0073 for the first, 0.0615 ± 0.017 for the second.

First: UCCUGGAUGACCUUGCAUAGUAUUUACUUA
Second: UCCUGGAUGUCGAACGAUAGUAUUUAGUAUA
The “pre-steady-state target cleavage rate” value of the first is higher: 0.0753 ± 0.027 for the first, less than 0.0001 for the second.

UCCUCCUACAGCUUGCAUUGUAUUUUCAAA and UCCUGGAACAGCUAGCAUAGAAUUUAGUUA are within error of each other in “pre-steady-state target cleavage rate” value: 0.0415 ± 0.012 for the first, 0.0486 ± 0.0073 for the second.

same assay, conditions: auxiliary factor: none (no GTSF1)

UCCUGGAUGUCGAACGUUAGUAUUUGUUA and UCCUGGAUGUCGAACCAUAGUAUUAUGUUA cannot be ordered by “pre-steady-state target cleavage rate” value: less than 0.0001 for the first, less than 0.0001 for the second.

Compared with UCCUGGAUGUCGAACGUUAGUAAUUAGUUA, UCCUGGAUGUCGUUGCAAAGUUUUUAGUUA is higher in “pre-steady-state target cleavage rate” value: less than 0.0001 for the first, 0.00384 ± 0.0022 for the second.
